Compounds with a hit are over-represented: about 1.2% of the library has one in this group of screens.
Neddylation inh: inhibitors of cullin neddylation, primary screen, biochemical, TR-FRET, uHTS, NAE and Ubc12 | NEDD8-conjugating enzyme Ubc12 (Homo sapiens) + NEDD8-activating enzyme E1 regulatory … | inhibition, % at 25 µM | 0.58% of 360,000 active | AID 651699, 2012; in the data active = inhibition above about 36%
TLR9-MyD88 block: inhibitors of TLR9-MyD88 association in cells, primary screen, cell-based, CHO, BLA complementation, fluorescence | Toll-like receptor 9 (Homo sapiens) + Myeloid differentiation primary response protein … | CCF4 FRET ratio | inhibition, % at 4.98 µM | 0.21% of 340,000 active | AID 504734, 2011;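 active = inhibition above the mean over all tested compounds plus 3 SD, cut at about 21% in these data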
NOD2-RIPK2 inh: NOD2-RIPK2 binding disruptors in cells, primary screen, fluorescence, CHO cells, BLA complementation | CCF4 ratio | Receptor-interacting serine/threonine-protein kinase 2 (Homo sapiens), O43353 | 0.38% of 360,000 active | inhibition, % at 4.98 µM; in the data active = inhibition above about 21%
TLR4 MyD88 comp: inhibitors of TLR4-MyD88 association in cells, primary screen, cell-based, HeLa CL3-4, BLA complementation, FRET ratio; Toll-like receptor 4 (Homo sapiens) + Myeloid differentiation primary response protein …; inhibition, % at 8.4 µM; HeLa CL3-4 TLR4/MyD88 BLA complementation; 0.18% of 200,000 active; in the data active = inhibition above about 25%
NPR2 activator: human GC-B receptor activators, primary screen, HEK293 GC-B cells, cGMP TR-FRET, EC30 CNP | AID 1920062, 2024 | 0% at EC30 CNP, 100% saturating CNP | Atrial natriuretic peptide receptor 2 (Homo sapiens), P20594 | 0.11% of 370,000 active | activation, % at 10 µM;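 active = activation at 10 µM reaching about 35% in either raw or pattern-adjusted values, limit read from the data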
GC-A act: GC-A stimulated cGMP production enhancers – HEK293 GC-A cells, cGMP TR-FRET, EC30 ANP, primary screen; activation, % at 10 µM; 0% at EC30 ANP, 100% saturating ANP; Atrial natriuretic peptide receptor 1 (Homo sapiens), P16066; 0.14% of 370,000 active; in the data active = activation above about 40%
Neddyl inh conf: blockade of NEDD8 conjugation to cullin – biochemical, TR-FRET, single concentration, confirmation. shares compounds with Neddylation inh. TR-FRET cullin neddylation biochemical assay. calls only at 25 µM. 13% of 1,800 active. AID 652217, 2013; in the data active = inhibition above about 40%;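 also: neddylation substrate is the cullin 1 ring ligase complex with SKP2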
Hits are given with their value; - = inactive; . = no result shown; + = active, no number; ! = a repeat was not active.

SMILES	Neddylation inh	TLR9-MyD88 block	NOD2-RIPK2 inh	TLR4 MyD88 comp	NPR2 activator	GC-A act	Neddyl inh conf
O=C(O)c1ccc(/C=N/NC(=O)c2ccc(CN3c4cccc5cccc(c45)S3(=O)=O)cc2)cc1	51	-	-	.	-	-	+
O=C(Nc1cc(S(=O)(=O)N2CCOCC2)ccc1OCC(F)(F)F)C1=COCCO1	-	-	-	.	-	-	.
CCCN1C(=O)/C(=C/c2ccc(C)s2)SC1=Nc1ccc(OC)cc1	-	-	-	-	-	-	.
c1nc(NCc2ccc3c(c2)OCO3)c2cc(-c3ccoc3)ccc2n1	-	-	-	.	46.4	42.0	.
Cc1ccc2nc(-c3cccc(Cl)c3)c(Cc3ccccc3C(F)(F)F)n2c1	.	.	.	.	-	-	.
COc1ccc(-n2c(SCC(=O)Nc3cc(C)on3)nc3c([nH]c4ccccc43)c2=O)cc1OC	-	-	-	.	-	71.5	.
N#Cc1cc(N2CCOCC2)nc2ccccc12	36	-	-	.	-	-	-
Cc1ccc2c(c1)C1CS(=O)(=O)N(Cc3ccccc3)CN1C2 (configuration not stated)	.	.	.	.	-	-	.
CCCC(C(=O)NC1CCCC1)N(CC1CCCO1)C(=O)c1snc(C(N)=O)c1N (configuration not stated)	41	-	-	-	-	-	-
Cc1cccc(-c2cccc3c4c([nH]c23)[C@@H]2C[C@H](N(C)C(=S)NCCc3ccccc3)[C@H]([C@H](C)O)CN2CC4)c1	.	.	.	.	-	-	.
CCN(CC)CCOC(=O)c1ccc(N/C=C(/C#N)c2nc(-c3cccc(OC)c3)cs2)cc1	-	.	-	.	-	-	.
CC(=O)c1ccc2c(c1)c(C#N)c1ccccc1[n+]2[O-]	41	-	-	.	-	-	+
C=C(Cl)COc1ccc2c(CC)cc(=O)oc2c1	42	-	-	-	-	-	-
c1cnc2cc(-c3ccsc3)ncc2c1	44	-	-	.	-	-	+
CCCC1CCC2(CC1)CCC2OC(=S)NCCc1ccc(Cl)cc1 (configuration not stated)	.	.	.	.	-	-	.
NC(=O)c1cc(C(=O)Cc2ccc(Cl)cc2)c[nH]1	-	-	-	.	-	-	.
C[C@H](NC(=O)c1ncn2c1c(=O)[nH]c1ccccc12)c1ccccc1	40	-	-	.	-	-	+
O=C1c2ccc3c4c(ccc(c24)C(=O)N1NC(=O)C(F)(F)F)CC3	-	-	-	-	-	-	.
COC(=O)c1ccc(-c2ccc(/C=N/NC(=O)Cc3nnc(N)s3)o2)cc1	51	-	-	.	-	-	-
Cc1ccc2nc(-c3ccc4c(c3)OCCO4)cc(C(=O)O)c2c1	38	-	-	-	-	-	.
CCCCn1c(=NC(=O)c2cccnc2)c(C(=O)OCC)cc2c(=O)n3ccccc3nc21	.	-	-	-	-	-	.
O=C(C(=O)N1CCN(C(=O)C2CCCC2)CC1)c1cccc(C(F)(F)F)c1	.	.	.	.	-	-	.
CCC(=O)Nc1ccc(C(=O)CSc2nnc(-c3ccc(NS(=O)(=O)CC)cc3)o2)cc1OC	44	-	-	.	-	-	-
C=CCNc1nc(=S)[nH]c2cc(OC)c(OC)cc12	-	-	-	-	37	41	.
O=C(Nc1ccc2nsnc2c1)N1CCCCC1	44	-	-	-	-	-	-
SMILES	Neddylation inh	TLR9-MyD88 block	NOD2-RIPK2 inh	TLR4 MyD88 comp	NPR2 activator	GC-A act	Neddyl inh conf
CCOC(=O)/C(C#N)=C/c1c(Oc2cccc(C)c2)nc2c(C)cccn2c1=O	.	-	-	-	-	-	.
O=C1OCc2nc3cc4c(cc3c(-c3ccc(F)cc3)c21)OCO4	52	-	-	.	-	-	-
CCCCCn1cnc2c(=S)nc(N)[nH]c21	-	-	-	.	80.7	74.8	.
Cc1cc(NC(=O)CSc2nc(-c3cccs3)cc(C(F)(F)F)n2)no1	-	-	-	-	-	-	.
CN(C)CCN(C(=O)/C=C/c1cccs1)c1nc2ccc(Br)cc2s1	40	-	-	.	-	-	-
CCN(CC)CCN(C(=O)c1cc2c(ccc3ccccc32)oc1=O)c1nc2cc3c(cc2s1)OCCO3	56	-	-	.	-	-	-
COc1ccc(S(=O)(=O)Nc2nc3ccccc3nc2Nc2cccc(C(=O)O)c2)cc1	42	-	-	.	-	-	-
CC(=O)OC(C[N+]1(C)CCCCCC1)c1ccccc1 (configuration not stated)	-	-	-	.	-	-	.
CC(=Nc1ccc(C)cc1C)c1sc2ccccc2c1O	44	-	-	-	-	-	.
COc1ccccc1-c1nc(COc2ccc(Cl)cc2Cl)no1	-	-	-	.	-	-	.
Nc1nc2c(c(=O)[nH]1)CN(Cc1ccccc1)CC2	40	-	-	.	-	-	-
COc1ccc(-n2c(SCC(=O)Nc3ccc(S(=O)(=O)Nc4nccs4)cc3)nnc2-c2ccco2)cc1	.	.	.	.	-	-	.
Nc1nc(=S)c2ncn([C@@H]3O[C@H](CO)[C@@H](O)[C@H]3O)c2[nH]1	-	-	-	.	-	-	.
CCCS(=O)(=O)NC(=O)C1(C)CCN(C(=O)c2cc(OC)c(OC)c(OC)c2)C1 (configuration not stated)	-	.	-	.	-	-	.
CCNC(=S)NNC(=O)c1cnccn1	.	.	.	.	-	-	.
COCCNC(=O)/C(C#N)=C/c1c(N2CCN(c3ccccc3)CC2)nc2ccccn2c1=O	.	-	-	.	-	-	.
Clc1ccc(/C=C/c2nc(Cl)c(-c3ccc(Cl)cc3)c(Cl)n2)cc1	41	-	-	.	-	-	-
Cc1ccccc1/C=N/N=C1/NC(=O)CCS1	-	-	-	.	-	-	.
Cc1cccc(NC(=O)CNC(=O)[C@@H](Cc2ccccc2)NC(=O)[C@H]2O[C@@H](n3ccc(N)nc3=O)[C@H](O)[C@@H]2O)c1C	.	.	.	.	-	-	.
COc1ccc(C(C(=O)NCC2CCCO2)N(C(=O)c2snc(C(N)=O)c2N)c2ccccc2)cc1OC (configuration not stated)	50	-	-	.	-	-	+
CC(C)[C@H]1/C(=C/C2CC2)N2C(=O)C[C@H](c3cccc(C(F)(F)F)c3)N=C2N1Cc1ccc2c(c1)OCO2	.	.	.	.	-	-	.
CN(Cc1cc(Cl)cc(Cl)c1)CC(C(=O)c1ccccc1)c1ccccc1 (configuration not stated)	-	-	-	.	-	-	.
CC1CCCC(C)N1C(=O)CN1c2cccc3cccc(c23)S1(=O)=O (configuration not stated)	51	-	-	.	-	-	+
